{
  "source": "PubChem BioAssay (NCATS)",
  "note": "Records with an inconclusive call do not appear. Values without a mark were called inactive. Active and inactive are the calls of the source. Calls follow the shape of the dose curve; as a rule, active = well fitted cell-killing curve with a large enough effect; inconclusive = small, poorly fitted or top-dose-only effect, or effect the other way; inactive = no such curve, though single readings can be large or run the other way. Potency is read from the fitted curve at half-maximal effect.",
  "data": [
    {"experiment": "Quantitative High-Throughput drug screen in 47 multiple myeloma cell lines against the NCATS MIPE library collection: H1112_PLB cell viability assay (AID 1918967; also: nearly all actives have a fitted effect of over 30% in size)", "settings": "H1112 myeloma cells viability, ATP luminescence, 48 h; series mostly up to 45.8 µM; viability: at the top concentration", "text": "PI: Beverly A. Mock Ph.D.\nLaboratory of Cancer Biology and Genetics,\nCenter for Cancer Research, National Cancer Institute,\nNational Institute of Health, Bethesda, Maryland\nDrug resistance and disease progression are common in multiple myeloma (MM) patients, underscoring the need for new therapeutic combinations. […] We hypothesized that effective combinations would reduce MYC expression and enhance p16 activity. […] These preclinical data identify potentially useful drug combinations for evaluation in drug-resistant MM and reveal potential mechanisms of combined drug sensitivity.\nDescribed herein is the primary MIPE qHTS used to cherrypick compounds. Validated compounds were then further tested for potential synergistic activiy.\n[1] Peat TJ, Gaikwad SM, Dubois W, Gyabaah-Kessie N, Zhang S, Gorjifard S, Phyo Z, Andres M, Hughitt VK, Simpson RM, Miller MA, Girvin AT, Taylor A, Williams D, D'Antonio N, Zhang Y, Rajagopalan A, Flietner E, Wilson K, Zhang X, Shinn P, Klumpp-Thomas C, McKnight C, Itkin Z, Chen L, Kazandijian D, Zhang J, Michalowski AM, Simmons JK, Keats J, Thomas CJ, Mock BA. Drug combinations identified by high-throughput screening promote cell cycle transition and upregulate Smad pathways in myeloma. Cancer Lett. 2023 Aug 1;568:216284. doi: 10.1016/j.canlet.2023.216284. Epub 2023 Jun 24. PMID: 37356470; PMCID: PMC10408729.\nSEQUENCE No. (e.g., 1, 2, 3, etc.); […] (e.g., Cells, Incubation, Reagent, etc.); VALUE and DESCRIPTION.\n1; Cells; 5 uL; white, solid bottom 1536-well Greiner assay plate.\n2; Compounds; 23 nL; Kalypsis pin tool (Wako USA) equipped with a 1536-well pin head to transfer to the assay plates.\n3; Incubation; 48 hours; 37C incubation.\n4; Reagent;5uL; CellTiter Glo (Promega).\n5; Detector; 425V; Luminescence; Viewlux PerkinElmer.\nNOTES (numbers refer to Sequence numbers above)\n1. The cell-based screening methods employed in this study were like those previously published. Briefly, the corresponding myeloma cell lines were screened in 1,536-well plates with 500 cells, 5-uL per well for inhibition of cell viability (assessed by measuring ATP levels with CellTiterGlo).\n2. NCATS MIPE 4.0 library of approved and investigational drugs were added using the Kalypsis pin tool. Wells treated with DMSO only for 100% viability and media only wells for 0% viability were used as controls.\n3. The assay plates were covered and incubated for 48 hours in a 37C, 5% CO2 incubator with controlled humidity.\n4. After 48 hours, CellTilter-GloTM luminescent substrate mix (Promega) reagent was added to the assay plate and plates we incubated for 5 min at room temperature.\n5. Signal was measured as median relative luminescence units on a ViewLux (PerkinElmer) multiplate reader.\n[1] Heske CM, Davis MI, Baumgart JT, Wilson K, Gormally MV, Chen L, Zhang X, Ceribelli M, Duveau DY, Guha R, Ferrer M, Arnaldez FI, Ji J, Tran HL, Zhang Y, Mendoza A, Helman LJ, Thomas CJ. Matrix Screen Identifies Synergistic Combination of PARP Inhibitors and Nicotinamide Phosphoribosyltransferase (NAMPT) Inhibitors in Ewing Sarcoma. Clin Cancer Res. 2017 Dec 1;23(23):7301-7311. doi: 10.1158/1078-0432.CCR-17-1121. Epub 2017 Sep 12. PMID: 28899971; PMCID: PMC6636827.", "values": [
      {"smiles": "CC[C@H](NC(C)C)[C@H](O)c1ccc(O)c2[nH]c(=O)ccc12", "viability": "113%"},
      {"smiles": "CN(Cc1cc(Br)cc(Br)c1N)C1CCCCC1", "viability": "110%"},
      {"smiles": "CC(C)OC(=O)C(C(=O)OC(C)C)=C1SC=CS1", "viability": "115%"},
      {"smiles": "C[C@@H](CN1CC(=O)NC(=O)C1)N1CC(=O)NC(=O)C1", "Potency": "16.6 µM (active)"},
      {"smiles": "COC(c1ccccc1)(c1ccccc1)[C@H](Oc1nc(C)cc(C)n1)C(=O)O", "viability": "132%"},
      {"smiles": "Cc1ncc([N+](=O)[O-])n1CCO", "viability": "127%"},
      {"smiles": "CNCC[C@H](Oc1cccc2ccccc12)c1cccs1", "Potency": "2.35 µM (active)"},
      {"smiles": "C[C@@H]1C[C@H]2[C@@H]3CCC4=CC(=O)C=C[C@]4(C)[C@@]3(Cl)[C@@H](O)C[C@]2(C)[C@@]1(OC(=O)c1ccco1)C(=O)CCl", "Potency": "5.26 µM (active)"},
      {"smiles": "COc1cccc(N(C)C(=S)Oc2ccc3c(c2)CCCC3)n1", "viability": "106%"},
      {"smiles": "CC1(C)[C@H](C(=O)O)N2C(=O)C[C@H]2S1(=O)=O", "viability": "130%"},
      {"smiles": "CNC(=O)c1cc(Oc2ccc(NC(=O)Nc3ccc(Cl)c(C(F)(F)F)c3)cc2)ccn1", "Potency": "9.35 µM (active)"},
      {"smiles": "CC(C)Cn1cnc2c(N)nc3ccccc3c21", "viability": "97.4%"},
      {"smiles": "COc1ncnc(NS(=O)(=O)c2ccc(N)cc2)c1OC", "viability": "86.6%"},
      {"smiles": "CCN(C)C(=O)Oc1cccc([C@H](C)N(C)C)c1", "viability": "106%"},
      {"smiles": "CC1=C(C(=O)O)N2C(=O)[C@@H](NC(=O)C(N)c3ccccc3)[C@H]2SC1", "note": "(stereo not given in full)", "viability": "99.1%"},
      {"smiles": "C1CCC(C(CC2CCCCN2)C2CCCCC2)CC1", "note": "(stereo not given)", "Potency": "23.5 µM (active)"},
      {"smiles": "CC(C(=O)O)c1ccc2c(c1)CC(=O)c1ccccc1S2", "note": "(stereo not given)", "viability": "108%"},
      {"smiles": "CC(C)(C)NC(=O)[C@H]1CC[C@H]2[C@@H]3CC[C@H]4NC(=O)C=C[C@]4(C)[C@H]3CC[C@]12C", "Potency": "1.18 µM (active)"},
      {"smiles": "Nc1nc(F)nc2c1ncn2[C@@H]1O[C@H](CO)[C@@H](O)[C@@H]1O", "Potency": "0.526 µM (active)"},
      {"smiles": "CCOC(=O)c1ccc(OC(=O)CCCCCN=C(N)N)cc1", "viability": "108%"},
      {"smiles": "COc1c(N2CCNC(C)C2)c(F)cc2c(=O)c(C(=O)O)cn(C3CC3)c12", "note": "(stereo not given)", "viability": "91.9%"},
      {"smiles": "CN1CCCC(n2nc(Cc3ccc(Cl)cc3)c3ccccc3c2=O)CC1", "note": "(stereo not given)", "Potency": "1.87 µM (active)"},
      {"smiles": "COc1ccccc1OCC(O)COC(N)=O", "note": "(stereo not given)", "viability": "123%"},
      {"smiles": "CCCCCCNC(=O)n1cc(F)c(=O)[nH]c1=O", "Potency": "5.26 µM (active)"},
      {"smiles": "Cc1onc(-c2ccccc2Cl)c1C(=O)N[C@@H]1C(=O)N2[C@@H]1SC(C)(C)[C@@H]2C(=O)O", "viability": "113%"},
      {"smiles": "CN1CCN(c2c(F)cc3c(=O)c(C(=O)O)cn4c3c2OCN4C)CC1", "viability": "113%"},
      {"smiles": "CCCOc1ccc(C(=O)OCCN(CC)CC)cc1N", "viability": "103%"},
      {"smiles": "NC(=O)c1cccc(N)c1", "viability": "102%"},
      {"smiles": "C[C@]12C=CC(=O)C=C1CC[C@@H]1[C@@H]2C(=O)C[C@@]2(C)[C@H]1CC[C@]2(O)C(=O)CO", "viability": "141% [at 23.2 µM]"},
      {"smiles": "CCCc1nc(C)c2c(=O)[nH]c(-c3cc(S(=O)(=O)N4CCN(CC)CC4)ccc3OCC)nn12", "Potency": "10.5 µM (active)"},
      {"smiles": "Cc1cc(NS(=O)(=O)c2ccc(N)cc2)no1", "viability": "105%"},
      {"smiles": "COc1cc(NS(=O)(=O)c2ccc(N)cc2)nc(OC)n1", "viability": "106%"},
      {"smiles": "Cc1cccc(N(C)C(=S)Oc2ccc3ccccc3c2)c1", "viability": "103%"},
      {"smiles": "O=P(O)(O)C(O)(Cc1cccnc1)P(=O)(O)O", "viability": "121%"},
      {"smiles": "CCC(=O)O[C@]1(C(=O)CCl)[C@@H](C)C[C@H]2[C@@H]3CCC4=CC(=O)C=C[C@]4(C)[C@@]3(F)[C@@H](O)C[C@@]21C", "viability": "129%"},
      {"smiles": "O=NN(CCCl)C(=O)NC1CCCCC1", "viability": "112%"},
      {"smiles": "O=C(O)c1cccnc1", "viability": "126%"},
      {"smiles": "O=C(O)C1CCCN(CCC=C(c2ccccc2)c2ccccc2)C1", "note": "(stereo not given)", "viability": "132%"},
      {"smiles": "CCOC(=O)[C@H](CCc1ccccc1)N[C@H]1CS[C@H](c2cccs2)CN(CC(=O)O)C1=O", "Potency": "13.2 µM (active)"},
      {"smiles": "Cc1cccc(Nc2ccncc2S(=O)(=O)NC(=O)NC(C)C)c1", "viability": "97.5%"}
    ]}
  ]
}
